The results in this text go back to ChEMBL document CHEMBL1157539, “Thousands of chemical starting points for antimalarial lead identification” (Nature, 2010).

Format in all cases: functional
Assay [1] relates to Plasmodium falciparum. Kind of assay: GSK_TCMDC: Inhibition of Plasmodium falciparum 3D7 in whole red blood cells, using parasite LDH activity as an index of growth. Test compounds present at 2uM.
The subject of assay [2] is Plasmodium falciparum. Put plainly: GSK_TCMDC: Inhibition of Plasmodium falciparum Dd2 in whole red blood cells, using parasite LDH activity as an index of growth. Test compounds present at 2uM.
The next assay relates to HepG2. Kind of assay: GSK_TCMDC: Percent inhibition of human HepG2 cell line. Test compounds present at 10uM.

By Inhibition is commonly meant the percentage by which the read-out fell short of the control. The low end stands for a response near the control, the high end for a response far below the control. Turning to `CSc1cccc(Nc2nc3ccc(S(=O)(=O)NCC(C)C)cc3n2C(C)C(C)C)c1` (stereo unspecified), the Inhibition amounted to 93% in the assay on Plasmodium falciparum [1], 91% in the assay with Plasmodium falciparum [2] and 3% in the assay on HepG2.

On to `Cc1ccc(NC(=O)c2ccc3ncccc3c2)cc1OC1CCN(C(C)C)C1.O=C(O)C(F)(F)F` (stereo unspecified), for which the Inhibition in the assay with Plasmodium falciparum [1] was 95%; with Plasmodium falciparum [2] it was 37%; with HepG2, 12%.

In the case of `Oc1ccc(-c2cc(-c3ccc(O)cc3)nc(-c3ccccc3)n2)cc1`, the Inhibition with Plasmodium falciparum [1] came out at 96%; with Plasmodium falciparum [2] it was 97%; in the assay with HepG2, 0%.

Consider `COc1ccc2nc(NC(N)=NC(=O)Nc3ccccc3)nc(C)c2c1`, for which the Inhibition is reported as 90% in the assay on Plasmodium falciparum [1], 15% with Plasmodium falciparum [2] and 3% with HepG2.

On to `COc1ccc(C=NN=c2cc(C)[nH]c3ccccc23)c(OC)c1`, for which the Inhibition in the assay with Plasmodium falciparum [1] is on record as 100%; with Plasmodium falciparum [2] it was 94%; in the assay with HepG2, 24%.

As for `Cc1cc(N[C@@H](CC(C)C)C(=O)NCCCOC(C)C)nc(NCCc2ccc(F)cc2)n1.O=C(O)C(F)(F)F`, the Inhibition in the assay with Plasmodium falciparum [1] was 87%; in the assay with Plasmodium falciparum [2] it was 19%; in the assay on HepG2, 5%.

For the compound `Fc1cc(Cl)ccc1Nc1ccnc2cc(-c3ccc(CN4CCCCC4)o3)ccc12`, the Inhibition with Plasmodium falciparum [1] was 100%; in the assay on Plasmodium falciparum [2], 99%; in the assay with HepG2 it was 16%.

On to `Cc1ccc(NC(=O)N2CCN(CCCCCNC(=O)/C=C/c3ccc(Cl)c(Cl)c3)CC2)cc1C`, for which the results for the Inhibition with Plasmodium falciparum [1], with Plasmodium falciparum [2] and with HepG2 were 94%, 0% and 7%, respectively.

For `COc1ccc(Nc2ncc3c(-c4cccc(NC(=O)Cc5ccc(F)cc5)c4)c[nH]c3n2)cc1OC`, the Inhibition with Plasmodium falciparum [1] amounted to 100%; in the assay with Plasmodium falciparum [2], 90%; in the assay with HepG2, 21%.

Take `Nc1nccc2ccc(-c3cccc(O)c3)cc12`: the Inhibition in the assay with Plasmodium falciparum [1] is 95%; in the assay on Plasmodium falciparum [2], 71%; with HepG2 it was 43%.

Take `O=C1COc2ccccc2N1C/C=C(\CN1CCC(c2ccccc2)CC1)c1cc(Cl)cc(Cl)c1`: the Inhibition in the assay with Plasmodium falciparum [1] is listed as 91%; in the assay with Plasmodium falciparum [2], 72%; in the assay with HepG2, 14%.

As for `COc1ccc(NC(=O)c2cccc(Br)c2)cc1N1CCN(CCCCCCCN2CCN(c3cc(NC(=O)c4cccc(Br)c4)ccc3OC)CC2)CC1.Cl`, the values for the Inhibition in the assay on Plasmodium falciparum [1], with Plasmodium falciparum [2] and in the assay with HepG2 were 99%, 93% and 97%, respectively.

In the case of `CSc1ccccc1NC(=S)NC1CCN(CCCCCNC(=O)/C=C/c2ccc(Cl)c(Cl)c2)CC1`, the Inhibition in the assay on Plasmodium falciparum [1] turned out to be 98%; with Plasmodium falciparum [2], 27%; in the assay with HepG2, 19%.

As for `CCc1sc(N2CCN(C)CC2)nc1C(=O)Nc1ccc(F)cc1C(F)(F)F.O=C(O)C(F)(F)F`, the Inhibition is reported as 100% with Plasmodium falciparum [1], 98% in the assay with Plasmodium falciparum [2] and 0% in the assay with HepG2.

Regarding `Nc1ccc(-c2cnc3[nH]cc(-c4ccc(C(=O)O)cc4)c3c2)cn1.O=C(O)C(F)(F)F`, the results for the Inhibition in the assay with Plasmodium falciparum [1], in the assay with Plasmodium falciparum [2] and in the assay with HepG2 were 97%, 99% and 48%, respectively.

Regarding `Br.Cc1ccccc1OCCCON1C(=N)N=C(N)NC1(C)C`, the Inhibition in the assay with Plasmodium falciparum [1] stood at 95%; with Plasmodium falciparum [2] it was 97%; in the assay with HepG2 it was 66%.

Regarding `O=C(NC(=S)NCc1ccncc1)c1ccccc1`, the values for the Inhibition in the assay on Plasmodium falciparum [1], with Plasmodium falciparum [2] and in the assay with HepG2 were 94%, 0% and 0%, respectively.

`Cc1[nH]c(C)c(-c2ccc(-c3cccc(Cl)c3)nc2)c(=O)c1Cl`: the results for the Inhibition in the assay with Plasmodium falciparum [1], with Plasmodium falciparum [2] and with HepG2 were 97%, 97% and 15%, respectively.

`COc1cc2c(cc1OC)C(C(=O)Nc1cc(OC)c(OC)c(OC)c1)C(c1ccc(SC)cc1)N(C)C2=O` (stereo unspecified): the results for the Inhibition with Plasmodium falciparum [1], in the assay with Plasmodium falciparum [2] and in the assay on HepG2 were 97%, 64% and 14%, respectively.

On to `CCC(CC)n1cc2c(ccc3nc(N)nc(N)c32)n1`, for which the Inhibition with Plasmodium falciparum [1] is on record as 91%; with Plasmodium falciparum [2], 0%; in the assay with HepG2, 61%.

For the compound `CC(C)OC(=O)c1ccc(NC(=O)N[C@@H](Cc2ccc(O)cc2)C(=O)NC2CCC(CCN3C4CCC3c3ccccc34)CC2)cc1.O=C(O)C(F)(F)F` (stereo partly specified), the values for the Inhibition in the assay on Plasmodium falciparum [1], with Plasmodium falciparum [2] and in the assay on HepG2 were 95%, 67% and 3%, respectively.

Regarding `O=c1cc(NCCCNCc2cc(C(F)(F)F)ccc2F)[nH]c2ccccc12`, the Inhibition with Plasmodium falciparum [1] turned out to be 94%; in the assay on Plasmodium falciparum [2], 43%; with HepG2, 0%.

Take `CN(C)C(CNC(=O)c1cc(-c2ccncc2)c(-c2cc3ccccc3[nH]2)o1)c1ccccc1.O=C(O)C(F)(F)F` (stereo unspecified): the values for the Inhibition in the assay with Plasmodium falciparum [1], in the assay with Plasmodium falciparum [2] and in the assay on HepG2 were 96%, 62% and 3%, respectively.

On to `COc1ccc2nc(SC(C)C(=O)c3c[nH]c4ccccc34)[nH]c2c1` (stereo unspecified), for which the Inhibition with Plasmodium falciparum [1] is listed as 100%; in the assay on Plasmodium falciparum [2] it was 98%; in the assay on HepG2 it was 0%.

As to `Cc1ccc(Oc2cnn(C)c(=O)c2Nc2cccc(C(=O)NCCc3ccccn3)c2)c(C)c1`, the Inhibition is 94% in the assay with Plasmodium falciparum [1], 94% with Plasmodium falciparum [2] and 0% in the assay with HepG2.

On to `Cc1nn(C2CCS(=O)(=O)C2)c(C)c1C1Nc2ccccc2C(=O)N1Cc1ccc2c(c1)OCO2` (stereo unspecified), for which the Inhibition with Plasmodium falciparum [1] came to 98%; in the assay with Plasmodium falciparum [2], 93%; in the assay on HepG2, 7%.

Turning to `CCCCNc1ccc(C(=O)NC2CCN(C[C@H](O)c3ccnc4ccc(OC)cc34)CC2)cc1`, the Inhibition in the assay with Plasmodium falciparum [1] is given as 90%; in the assay on Plasmodium falciparum [2], 64%; in the assay with HepG2, 12%.

In the case of `Cc1ccc(CNC(=O)c2cc3c(=O)n4cccc(C)c4nc3n(CCN3CCOCC3)c2=N)cc1`, the Inhibition was found to be 97% in the assay with Plasmodium falciparum [1], 21% in the assay on Plasmodium falciparum [2] and 31% in the assay with HepG2.

As to `O=C(/C=C/c1ccc(Cl)c(Cl)c1)N1CCC(CN2CCC(Cc3nc4ccccc4[nH]3)CC2)CC1`, the Inhibition in the assay with Plasmodium falciparum [1] came to 100%; in the assay on Plasmodium falciparum [2], 95%; in the assay with HepG2, 34%.

Take `CN(C)c1nc2cc(-n3cnc4cc(-c5ccc(Cl)cc5)sc4c3=O)ccc2n1CCCN1CCCCC1.O=C(O)C(F)(F)F`: the Inhibition in the assay with Plasmodium falciparum [1] came to 97%; in the assay with Plasmodium falciparum [2], 23%; in the assay with HepG2, 55%.

Turning to `CCc1nc(N)nc(N)c1-c1ccc(C(C)C)cc1`, the values for the Inhibition in the assay with Plasmodium falciparum [1], in the assay with Plasmodium falciparum [2] and in the assay with HepG2 were 92%, 0% and 3%, respectively.

With `O=C(Nc1ccc2c(c1)CCC2)N[C@H]1CCN(CCCCCNC(=O)C2CC2c2ccc(Cl)c(Cl)c2)C1` (stereo partly specified), the figures for the Inhibition with Plasmodium falciparum [1], in the assay on Plasmodium falciparum [2] and in the assay with HepG2 were 86%, 0% and 37%, respectively.
